Screening data (PubChem)
Shiga toxin inh = blocks Shiga toxin action in Vero cells | inhibition, % at 38.7 µM | Vero cells, Shiga toxin protein synthesis inhibition reporter | hit rate 9.2% among 290,000; in the data active = inhibition mostly above about 28%, no sharp cut-off; inactive = mostly below about 43%; also: 0% is about no effect
Marburg entry inh = blocks Marburg virus binding to or entry into cells; Potency, µM (highest dose often 37.8 µM), for the others: at the top dose activity change, negative = inhibition, actives largely listed as inhibitors; Marburg virus pseudotyped entry inhibition, cell reporter; hit rate 1.8% among 300,000; calls by dose curve; tested in HEK293 cells; also: potency is read from the fitted curve at half-maximal effect; % is scaled to controls: 0 for no effect and ±100 for the full control effect
Cycloheximide cs = counter-screen for Shiga toxin inhibitors: cycloheximide protein synthesis inhibition | cell reporter, cycloheximide protein synthesis inhibition counterscreen | max response, % | hit rate 12% among 300,000 | AID 2314; in the data active = max response mostly above about 13%, no sharp cut-off; inactive = mostly below about 14%; also: read at 38.3 µM for the half of the compounds with a filed dose; 0% is about no effect
Pf growth 96h = P. falciparum growth inhibition at 96 hour, primary screen for plastid delayed-death inhibitors; P. falciparum luciferase reporter growth, 96 h; Potency, µM (top dose mostly 28.7 µM), inactives show top-dose activity change, negative = inhibition, most hits filed as inhibitors; hit rate 6.9% among 320,000; AID 504834; also: potency is read from the fitted curve at half-maximal effect; % is scaled to controls: 0 for no effect and ±100 for the full control effect
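Parasite growth measured via integrated firefly luciferase reporter in P. falciparum. Infected erythrocytes at 2% hematocrit, 0.05% parasitemia final were treated 96 hours at 37 C under 5% CO2, and luminescence was read.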
Pf growth 48h = P. falciparum growth inhibition at 48 hours (one generation); Potency, µM (top dose mostly 28.7 µM), inactives show at the top dose activity change, negative = inhibition, hits mostly inhibitors; hit rate 5.9% among 310,000; P. falciparum luciferase growth in erythrocytes, 48 h; AID 504832; also: potency is read from the fitted curve at half-maximal effect; % is scaled to controls: 0 for no effect and ±100 for the full control effect
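Read-out is firefly luciferase luminescence from an integrated reporter in P. falciparum, so falling signal marks reduced parasite growth. Infected erythrocytes were at 2% hematocrit and 0.1% parasitemia (final) in Albumax-supplemented RPMI 1640.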
Lassa entry inh = inhibitors of Lassa virus binding or cell entry; Lassa virus pseudotype entry inhibition, cell reporter; Potency, µM (highest dose often 37.9 µM), without a hit: top-dose activity change, negative = inhibition, actives largely listed as inhibitors; hit rate 1.2% among 300,000; AID 540256; calls by dose curve; tested in HEK293 cells; also: potency is read from the fitted curve at half-maximal effect; % is scaled to controls: 0 for no effect and ±100 for the full control effect; nearly all actives have a fitted effect of over 50% in size
Numbers without * were called inactive; i = inactive; ? = inconclusive; / = no result shown; ! = not confirmed by another sample; [ ] = dose if it differs, or a comment. Only some compounds are listed: those with a hit (about 19% of all), similar ones and a draw of the others. Unless noted, calls follow the shape of the dose curve; as a rule, active = well fitted inhibition curve with a large enough effect; inconclusive = small, poorly fitted or top-dose-only effect, or another doubt; inactive = no such curve, though single readings can be large or run the other way.

SMILES	Shiga toxin inh	Marburg entry inh	Cycloheximide cs	Pf growth 96h	Pf growth 48h	Lassa entry inh
CCCCOC(=O)Cn1c2ccc(OC)cc2c2nc3ccccc3nc21	-3.3	?	-2.4	/	-14.8%	2.8%
O=C(N/N=C/c1ccc(C(F)(F)F)cc1)c1ccncc1	7.1	-8.6%	3.0	1.65µM*	-6.4%	-1.1%
O=C1N(c2ccccc2)C[C@@H]2C[C@@H](c3cc4ccccc4o3)N3CCC[C@@]123	1.0	?	9.3	13.1µM*	-14.6%	?
CC1CCCN(CCOCCOc2ccc(Cl)cc2Br)C1 (centres undefined)	15.9	4.61µM*	-2.7	11.7µM*	11.7µM*	?
Cc1cccc(C(=O)NNC(=O)c2ccc(Cl)cc2)c1O	79.0*	?	30.4*	88.6%	78.3%	2.1%
CC(C)(C)NC(=O)c1ccc(COc2ccc(Cl)cc2Cl)o1	19.1	?	-2.0	?	-9.6%[0.00184 µM]	?
Cn1c(CNc2ccc(Br)cc2)nc2ccccc21	114.0*	?	39.7*	17.7%	34.1%	?
CN(c1ccccc1)c1nc(N2CCCC2)nc(-n2ccnc2)n1	-22.6	-25.4%[46.1 µM]	-3.3	?	5.22µM*	?
Nc1ccccc1C#CCCCCO	9.9	-0.7%	18.5	15.4%	35.9%	7.6%
C/C(=N\NC(=O)c1csc(C)c1C)c1ccc(C)s1	37.9*	-2.2%	38.2*	-15.1%	93.5%	2.8%
COc1c(C)cc(C(=O)C2CCCN(C(=O)c3cccc(-n4cccn4)c3)C2)cc1C (centres undefined)	18.5	-3.8%[46.1 µM]	12.6*	i	3.9%	?
Cc1c(C(=O)NC(=S)Nc2ccc(N3CCOCC3)cc2)cccc1[N+](=O)[O-]	43.2*	4.7%[46.1 µM]	9.8*	?	4.7%	-1.6%[46.1 µM]
CS(=O)(=O)NCc1csc(-c2ccccc2)n1	29.6	13.9%	9.0	37.9%	36.4%	7.7%
CCOC(=O)c1cc(C)n(-c2ccccc2)c1C	52.3*	28.1%[46.1 µM]	49.9*	15.7%	88.2%	-2.1%
Cc1nc2sc3c(NCc4ccco4)ncnc3c2c2c1COC(C)(C)C2	-3.5	?	-1.4	11.7µM*	6.57µM*	-21.4%
CCNC(=S)NNC(=O)c1cccnc1	-6.9	6.8%	-2.7	93.3%	-9.2%	14.0%
COc1ccc(Cl)cc1NC(=O)C(=O)NCc1ccncc1	-9.4	-0.2%	3.9	42.7%	0.7%	?
O=C(O)/C=C/c1cn(Cc2ccccc2)nc1-c1cccnc1	-7.1	/	-1.3	43.9%	34.0%	/
Cc1cc(C=C2C(=O)NC(=O)NC2=O)c(C)n1-c1cccnc1	-6.1	3.4%[46.1 µM]	-4.5	17.1%	1.0%	-2.2%
Cc1nn(Cc2ccc(C(=O)O)o2)c(C)c1[N+](=O)[O-]	-9.1	-14.9%[46.1 µM]	7.7	5.3%	24.3%	17.6%
CC1(NC(=O)COc2ccccc2-c2ccccc2)CCS(=O)(=O)C1 (centres undefined)	-3.1	-26.9%	-1.3	?	/	-6.9%
Cc1ccc2nc(CCc3nc4ccc(C)cc4[nH]3)[nH]c2c1	-6.5	-20.8%	-1.6	23.5%	43.6%	-18.0%
O=C(Oc1c(CN2CCOCC2)cc(Cl)c2cccnc12)c1cccs1	11.8	10µM*	1.9	0.738µM*	2.62µM*	?
Cc1nonc1NC(=O)c1oc2ccc(F)cc2c1C	-2.9	/	-6.9	-16.2%	4.5%	/
Cc1c(C(=O)NCCSc2ccc(Cl)cc2)cccc1[N+](=O)[O-]	-15.9	-17.2%	0.1	?	7.9%	-1.4%
SMILES	Shiga toxin inh	Marburg entry inh	Cycloheximide cs	Pf growth 96h	Pf growth 48h	Lassa entry inh
COc1ccc(/C=N\NC(=O)c2cccc(Br)c2)c(OC)c1	-6.1	?	-1.4	-3.5%	-15.5%	?
Cc1cc(Br)ccc1NCc1ccccn1	67.3*	-1.5%	30.8*	94.2%	35.7%	-0.5%
Cc1ccc(-c2cc(C(=O)N/N=C/c3c(C)nn(-c4ccccc4)c3C)[nH]n2)cc1	31.7	-1.7%	6.8	6.57µM*	11.7µM*	/
N=c1oc2ccc(Br)cc2cc1C(=O)NCc1ccc(F)cc1	8.9	/	22.6*	2.62µM*	-1.6%	/
COC(=O)c1ccc(NC(=O)c2c(C(=O)Nc3ccccc3)sc3nc(C)cc(=O)n23)cc1	-3.8	-31.3%	-3.1	11.7µM*	7.4%	3.9%
CCC1S/C(=N/N=C/c2ccco2)N(Cc2ccccc2C)C1=O (centres undefined)	38.4*	/	9.4	?	?	/
O=C(NCc1ccc(F)cc1)c1ccc(S(=O)(=O)N2CCCCC2)cc1	/	/	/	-5.6%	?	/
CCOC(=S)SCC(=O)Nc1nc(-c2ccc(Br)cc2)cs1	-12.3	?	-2.9	3.29µM*	-95.1%	8.91µM*
CSc1ccc(S(=O)(=O)N2CCC(C(=O)Nc3ccc(C(N)=O)cc3)CC2)cc1	-3.2	?	-3.5	4.65µM*	25.4%	-43.8%[46.1 µM]
Cc1nc2oc3c(NCc4ccccc4)ncnc3c2c2c1COC(C)(C)C2	-12.8	-15.4%	-2.1	?	11.7µM*	2.5%
CCOc1ccc(-n2c(SCC(=O)NCc3ccco3)nc3c([nH]c4ccccc43)c2=O)cc1	/	-29.0%	/	/	/	?
Cn1cc(C(=O)NCC2COc3ccccc3O2)c(=O)c2cc(S(=O)(=O)N3CCCCC3)ccc21 (centres undefined)	-22.1	?	-7.1	/	11.7µM*	-29.5%
CC1=CC(C)(C)N(S(=O)(=O)c2ccc(C)cc2)c2ccccc21	-14.3	?	-6.9	10.4µM*	/	?
Cc1ccsc1C(=O)C1CCCN(Cc2cn(C)nc2-c2ccccc2)C1 (centres undefined)	-35.4	?	-4.1	39.1%	-35.8%	?
COCCNC(=O)C(c1ccc(Cl)cc1)N(C(=O)Cn1nnc2ccccc21)c1cccnc1 (centres undefined)	-5.9	21.1%[46.1 µM]	-1.4	2.5%	-15.5%	-0.9%
COCCCNC(=O)c1c(N)n(/N=C/c2cccs2)c2nc3ccccc3nc12	22.4	-8.8%[46.1 µM]	-2.9	0.0%	3.7%	-25.9%
COCCN=C1NN=C(c2ccc(C)c([N+](=O)[O-])c2)CS1	63.1*	?	46.7*	134.0%	185.2%	6.9%
COc1ccc(N=C2C(=Nc3ccc(OC)cc3)N(c3ccc(OC)cc3)C(=S)N2C(=O)c2ccc(OC)cc2)cc1	41.7*	23.2%	14.3*	24.7%	?	4.2%
COCC1CCN(C(=O)c2cc(COc3ccc(F)cc3F)on2)C1 (centres undefined)	39.4	/	19.5*	-1.7%	5.8%	/
C/C(=N/NC(=O)Cc1cccc2ccccc12)c1cccs1	-12.8	?	2.0	-16.3%	-26.2%	-1.4%
COCCNC(=O)C(=O)Nc1ccc2c(c1)N(S(=O)(=O)c1cccs1)CCC2	/	?	/	?	-11.2%	1.78µM*
Cc1cccc(NC(=O)CN(C)C(=O)c2ccc(N3CCCCCC3)c([N+](=O)[O-])c2)c1C	/	?	/	/	/	-29.4%[46.1 µM]
CCOC(=O)C1(Cc2ccccc2)NC(c2ccccc2F)C2C(=O)N(CC)C(=O)C21 (centres undefined)	33.1	-11.5%[46.1 µM]	3.4	41.9%	?	-10.4%
COc1ccc2c(c1)NC(c1ccc(Cl)cc1)=NC(c1cccs1)=N2	/	4.6%[46.1 µM]	/	/	/	6.6%[46.1 µM]
CCc1ccccc1NC(=S)N(CCN(C)C)C(C)c1ccccn1 (centres undefined)	-2.8	-18.3%	1.5	/	-3.3%	13.3%
CCOC(=O)c1csc(-c2sccc2Br)n1	54.1*	-5.3%	50.5*	170.9%	488.2%	/
O=C(c1ccc(N2CCOCC2)cc1)c1cccs1	53.2*	?	30.5*	-9.6%	204.1%	?
